This is a sample that favours compounds with a hit; in the whole collection about 1.8% have one here.
TLR4 MyD88 comp: inhibitors of TLR4-MyD88 association in cells, primary screen, cell-based, HeLa CL3-4, BLA complementation, FRET ratio; Toll-like receptor 4 (Homo sapiens) + Myeloid differentiation primary response protein …; HeLa CL3-4 TLR4/MyD88 BLA complementation; inhibition, % at 8.4 µM; 200,000 compounds, 0.18% hits; AID 861, 2007; in the data active = inhibition above about 25%
LANA-H2B inh: blockers of LANA interaction with H2A/H2B – biochemical, FP readout, HTS, primary screen. Protein LANA1 (Human herpesvirus 8 type P (isolate GK18)), Q9QR71. cell-free LANA-H2A/H2B peptide, fluorescence polarization. inhibition, % (no concentration beside the values). 320,000 compounds, 0.6% hits. AID 2629, 2010; in the data active = inhibition mostly above about 10%, no sharp cut-off; inactive = mostly below about 6.7%
Target sequence (Q9QR71 whole entry, looked up): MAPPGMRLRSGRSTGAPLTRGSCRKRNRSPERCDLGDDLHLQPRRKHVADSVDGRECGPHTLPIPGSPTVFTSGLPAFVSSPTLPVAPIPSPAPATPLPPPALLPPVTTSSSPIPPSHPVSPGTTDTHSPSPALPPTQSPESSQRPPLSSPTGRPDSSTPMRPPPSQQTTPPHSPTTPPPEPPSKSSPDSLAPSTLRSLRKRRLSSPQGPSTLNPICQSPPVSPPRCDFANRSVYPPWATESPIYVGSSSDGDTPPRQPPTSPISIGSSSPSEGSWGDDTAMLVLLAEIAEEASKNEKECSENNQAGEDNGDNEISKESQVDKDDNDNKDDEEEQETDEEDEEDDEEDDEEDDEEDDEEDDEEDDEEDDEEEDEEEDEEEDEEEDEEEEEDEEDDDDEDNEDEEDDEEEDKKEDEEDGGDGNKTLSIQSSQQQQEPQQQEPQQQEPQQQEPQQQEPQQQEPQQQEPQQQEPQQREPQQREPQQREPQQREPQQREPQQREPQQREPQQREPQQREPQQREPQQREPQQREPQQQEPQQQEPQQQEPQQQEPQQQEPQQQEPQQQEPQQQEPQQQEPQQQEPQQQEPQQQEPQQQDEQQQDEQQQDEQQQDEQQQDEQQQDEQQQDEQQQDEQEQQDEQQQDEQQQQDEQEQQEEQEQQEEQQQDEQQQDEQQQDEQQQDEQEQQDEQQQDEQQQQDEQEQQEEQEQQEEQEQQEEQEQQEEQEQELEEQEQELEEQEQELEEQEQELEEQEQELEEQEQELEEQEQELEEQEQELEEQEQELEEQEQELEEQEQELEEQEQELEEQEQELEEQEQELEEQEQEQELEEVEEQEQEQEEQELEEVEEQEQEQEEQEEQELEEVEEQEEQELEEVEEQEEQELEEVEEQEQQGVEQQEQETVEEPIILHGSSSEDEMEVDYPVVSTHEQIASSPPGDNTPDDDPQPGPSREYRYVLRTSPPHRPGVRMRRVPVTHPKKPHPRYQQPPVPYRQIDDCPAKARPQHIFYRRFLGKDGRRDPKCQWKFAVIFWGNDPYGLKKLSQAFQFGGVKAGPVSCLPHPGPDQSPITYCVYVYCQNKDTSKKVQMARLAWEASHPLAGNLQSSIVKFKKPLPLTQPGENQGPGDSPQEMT
NOD2 RIPK2 PPI: NOD2-RIPK2 binding disruptors in cells, primary screen, fluorescence, CHO cells, BLA complementation; CCF4 ratio; inhibition, % at 4.98 µM; 360,000 compounds, 0.38% hits; AID 624267, 2012; in the data active = inhibition above about 21%
Rtt109 HAT inh: inhibitors of C. albicans Rtt109/Vps75 HAT, primary screen, biochemical, ThioGlo CoA-SH fluorescence, plate reader | purified Rtt109/Vps75, 4 h | Histone acetyltransferase RTT109 (Candida albicans (strain SC5314 / ATCC MYA-2876)), … | inhibition, % at 34.9 µM | 330,000 compounds, 0.16% hits | AID 540336, 2011;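 active = inhibition of at least 50% in every replicate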
TLR9-MyD88 block: inhibitors of TLR9-MyD88 association in cells, primary screen, cell-based, CHO, BLA complementation, fluorescence | CCF4 FRET ratio | 340,000 compounds, 0.21% hits | inhibition, % at 4.98 µM | AID 504734, 2011;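 active = inhibition above the mean over all tested compounds plus 3 SD, cut at about 21% in these data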
m5-HT2A agonist: mouse Htr2a agonists via beta-arrestin recruitment, primary screen, cell-based, luminescence; 5-hydroxytryptamine receptor 2A (Mus musculus), P35363; CHO-K1 mHTR2A beta-arrestin complementation; percent of 30 µM serotonin response; activation, % at 7.6 µM; 360,000 compounds, 0.66% hits; AID 624169, 2012;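 active = activation above a run cutoff, the mean activation of all tested compounds plus 3 SD, cut at about 14% in these data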
MOR ag counter: OPRM1 agonists via beta-arrestin recruitment, confirmation, counter-screen for mouse HTR2A agonist project, cell-based, luminescence, single concentration; shares compounds with m5-HT2A agonist; U2OS OPRM1 beta-arrestin PathHunter; DMSO 0%, DAMGO 9.3 µM 100%; activation, % at 9.3 µM; 2,300 compounds, 5.3% hits; AID 624380, 2012;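 active = mean activation above the mean of DMSO-only wells plus 3 SD, cut at about 0.5% in these data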
m5-HT2A ag conf: mouse HTR2A agonists, beta-arrestin recruitment, confirmation, cell-based, luminescence, CHO-K1 PathHunter, triplicate; activation, % at 7.6 µM; shares compounds with m5-HT2A agonist; 2,300 compounds, 19% hits; DMSO 0%, 30 µM serotonin 100%;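 active = mean activation across triplicates above the hit threshold derived in the original primary screen, cut at about 15% in these data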
Of the large screens only hits and unclear results are named; the others gave an inactive call (follow-up assays come after a bar, where shown); ! = not active in a repeat.

Cc1cc(C)cc(N2CC(C(=O)Nc3cc(C)on3)CC2=O)c1 (stereo unspecified)	none (no result: TLR4 MyD88 comp)
Cc1nnc(NC(=O)c2nc(S(=O)(=O)Cc3ccccc3)ncc2Cl)s1	m5-HT2A agonist 15 (no result: TLR4 MyD88 comp, LANA-H2B inh) | MOR ag counter inactive | m5-HT2A ag conf inactive
Cc1cc(N(CN2CCCC2=O)C(=O)c2ccccc2)no1	m5-HT2A agonist 19 | MOR ag counter inactive | m5-HT2A ag conf inactive
NC(c1csc(Nc2ccc(C(=O)NCCO)cc2)n1)C1CCCCC1 (stereo unspecified)	none (no result: TLR4 MyD88 comp, LANA-H2B inh, Rtt109 HAT inh, TLR9-MyD88 block)
Cc1cnc(C(=O)N(c2ccc(N3CCOCC3)cc2)C2C(=O)Nc3ccccc3N=C2c2ccc(F)cc2)cn1 (stereo unspecified)	none (no result: TLR4 MyD88 comp, LANA-H2B inh, Rtt109 HAT inh, TLR9-MyD88 block)
C=CCNc1nc(-c2cccc(OC)c2O)nc2ccccc12	m5-HT2A agonist 42 | MOR ag counter inactive | m5-HT2A ag conf 24
CCc1cc(=O)oc2c(C)c(O)c(CN3CCCCC3)cc12	m5-HT2A agonist 22 | MOR ag counter inactive | m5-HT2A ag conf inactive
CN(c1cccc(NC(=O)CCSc2ccccc2)c1)S(C)(=O)=O	none
COc1ccc(NS(=O)(=O)c2ccc(C)c(C(=O)NCC(c3ccco3)N(C)C)c2)cc1 (stereo unspecified)	m5-HT2A agonist 16 (no result: TLR4 MyD88 comp) | MOR ag counter inactive | m5-HT2A ag conf inactive
Clc1ccccc1CN1CCN(c2ncccn2)CC1	m5-HT2A agonist 28 (no result: TLR4 MyD88 comp) | MOR ag counter inactive | m5-HT2A ag conf 98
CC(C)C(=O)N1CCC1(C)C(=O)Nc1ccc2[nH]ccc2c1 (stereo unspecified)	none (no result: TLR4 MyD88 comp, LANA-H2B inh, Rtt109 HAT inh, TLR9-MyD88 block)
c1cncc(CNc2nc(N3CCOCC3)nc(N3CCOCC3)n2)c1	m5-HT2A agonist 16 | MOR ag counter inactive | m5-HT2A ag conf inactive
CSc1ccc(CN2CCC2(C)C(=O)NC2CCN(Cc3ccccc3)CC2)cc1 (stereo unspecified)	none (no result: TLR4 MyD88 comp, LANA-H2B inh, Rtt109 HAT inh, TLR9-MyD88 block)
Cc1cccc(N(CC(=O)NCc2ccco2)S(=O)(=O)c2ccccc2)c1	none (no result: TLR4 MyD88 comp, LANA-H2B inh, Rtt109 HAT inh)
COc1ccc2ccccc2c1CN1CCN(C(=O)c2ccco2)CC1	m5-HT2A agonist 16.9 (no result: TLR4 MyD88 comp) | MOR ag counter inactive | m5-HT2A ag conf 129.9
Cc1ccc(C(=O)N2CCN(Cc3nc4sc5c(c4c(=O)[nH]3)CCCC5)CC2)cc1	none (no result: TLR4 MyD88 comp)
CCOC(=O)/C(C#N)=C/c1c(N2CCN(c3cccc(Cl)c3)CC2)nc2c(C)cccn2c1=O	none (no result: TLR4 MyD88 comp, LANA-H2B inh)
CCOC(=O)C1(C)CCN1C(=O)CSc1ccccc1 (stereo unspecified)	none (no result: TLR4 MyD88 comp, LANA-H2B inh, Rtt109 HAT inh, TLR9-MyD88 block)
Cc1ccc2nc3n(c(=O)c2c1)-c1cc2ccccc2cc1C(=O)NC3CC(C)C (stereo unspecified)	none (no result: TLR4 MyD88 comp, LANA-H2B inh, Rtt109 HAT inh)
C[C@H]1O[C@H](C2CCCC2)CC2=C1C(=O)OC(C)(C)O2	none (no result: TLR4 MyD88 comp, LANA-H2B inh, Rtt109 HAT inh, TLR9-MyD88 block)
CCCN(C)C1CN(Cc2cn(Cc3ccccc3)nn2)S(=O)(=O)C1 (stereo unspecified)	none (no result: TLR4 MyD88 comp, LANA-H2B inh, Rtt109 HAT inh, TLR9-MyD88 block)
COC(=O)CSc1nnc([C@H](Cc2ccccc2)NC(=O)OC(C)(C)C)o1	none
CCn1c(CNC(=O)COc2ccc(C(C)C)cc2)nnc1SCC(=O)Nc1ccccc1C(C)C	m5-HT2A agonist 18.2 | MOR ag counter inactive | m5-HT2A ag conf inactive
COc1ccc(CNC(=O)O[C@H]2CN(C(=O)OC(C)C)N(C(=O)OC(C)C)[C@@H]3CN(S(=O)(=O)c4ccc(C)cc4)C[C@]23O)cc1OC	none (no result: TLR4 MyD88 comp, LANA-H2B inh, Rtt109 HAT inh)
COC(=O)[C@]12CCCCC=C1N(Cc1ccc(Cl)cc1Cl)C(=O)[C@H](CC(=O)N1CCN(C(=O)C3CC3)CC1)C2	none (no result: TLR4 MyD88 comp, LANA-H2B inh, Rtt109 HAT inh, TLR9-MyD88 block)
CC(C)(CO)C(O)C(=O)NCCCO (stereo unspecified)	m5-HT2A agonist 18 (no result: TLR4 MyD88 comp) | MOR ag counter inactive | m5-HT2A ag conf inactive
COc1cc(CNC(=O)c2cc(-c3cc(F)ccc3OCC3CCCO3)n[nH]2)cc(OC)c1 (stereo unspecified)	none (no result: TLR4 MyD88 comp, LANA-H2B inh, Rtt109 HAT inh, TLR9-MyD88 block)
Cn1c(N)c(C(=O)COC(=O)CCC2CCCC2)c(=O)n(C)c1=O	m5-HT2A agonist 20.2 | MOR ag counter inactive | m5-HT2A ag conf inactive
COc1ccc(CNC(=S)N2CCN(Cc3ccccc3)CC2)cc1	m5-HT2A agonist 18.6 (no result: TLR4 MyD88 comp) | MOR ag counter inactive | m5-HT2A ag conf inactive
Cc1ccsc1/C=C(\CC(=O)O)c1nc2ccccc2o1	none (no result: TLR4 MyD88 comp)
CC(C)(C)NC(=O)COc1ccc(CNCc2ccccn2)cc1	m5-HT2A agonist 14.5 | MOR ag counter inactive | m5-HT2A ag conf inactive
Cc1nc2ccccc2n1/N=C/c1cccnc1	none
O=C(c1ccco1)N1CCN(CC2CC3C=CC2C3)CC1 (stereo unspecified)	m5-HT2A agonist 21.1 | MOR ag counter inactive | m5-HT2A ag conf 75.9
Cc1ccc(NC(=O)CN2C(=O)c3ccccc3S2(=O)=O)c(C)c1	m5-HT2A agonist 17.5 (no result: TLR4 MyD88 comp) | MOR ag counter inactive | m5-HT2A ag conf inactive
CCN1C(=O)[C@@H]2[C@@H](c3ccc(SC4CCCCC4)cc3)N3CCCC[C@@]3(C(=O)OC)[C@@H]2C1=O	none (no result: TLR4 MyD88 comp)
CCOc1ccc(N2CC(C(=O)NCCc3c[nH]c4ccc(OC)cc34)CC2=O)cc1 (stereo unspecified)	m5-HT2A agonist 18 (no result: TLR4 MyD88 comp) | MOR ag counter inactive | m5-HT2A ag conf inactive
COC(=O)/C(=C/N(C)C)C(=O)N1CCN(c2ccc(Cl)c(Cl)c2)CC1	m5-HT2A agonist 17.6 | MOR ag counter inactive | m5-HT2A ag conf inactive
COCCNC(=O)c1cc2c(c(-c3cccc(C#Cc4ccc(OC)c(OC)c4)c3)n1)[C@@H](CCO)N(S(=O)C(C)(C)C)C2 (stereo partly specified)	none (no result: TLR4 MyD88 comp, LANA-H2B inh, Rtt109 HAT inh, TLR9-MyD88 block)
O=C(C1=C(O)C(=O)N(Cc2ccco2)C1c1cccc(O)c1)c1ccco1 (stereo unspecified)	m5-HT2A agonist 17 (no result: TLR4 MyD88 comp) | MOR ag counter inactive | m5-HT2A ag conf inactive
O=C(CN1CCc2ccccc21)NN1CC(=O)N(c2ccccc2)CC1=O	m5-HT2A agonist 18.9 (no result: TLR4 MyD88 comp) | MOR ag counter inactive | m5-HT2A ag conf inactive
COc1ccc(CN2CCN(C(=O)c3ccco3)CC2)cc1	m5-HT2A agonist 25.3 | MOR ag counter inactive | m5-HT2A ag conf 102.6
COCOCCn1cc(CN2CCS(=O)(=O)N(Cc3ccc(-c4ccc(Cl)nc4)cc3)C(C)C2=O)nn1 (stereo unspecified)	none (no result: TLR4 MyD88 comp, LANA-H2B inh, Rtt109 HAT inh)
CN(C(=O)c1ccccc1Cl)c1ccccc1C(=O)NCc1ccccc1	m5-HT2A agonist 35 (no result: TLR4 MyD88 comp) | MOR ag counter inactive | m5-HT2A ag conf inactive
